Bioassay records from PubChem.
Shown are actives, neighbours in structure and some others; about 6.4% of the full set was active somewhere.
RORgamma inh: blocks mouse ROR gamma transcriptional activity; Drosophila S2 Gal4-RORgamma UAS-luciferase reporter, 20 h; hit rate 5.4% among 310,000; Potency, µM (titrated, usually from 53.6 µM), inactives show at the top dose activity change, negative = inhibition, hits mostly inhibitors; also: nearly all actives have a fitted effect of over 60% in size
Target sequence (P51450 whole entry, looked up, the tested form may be a part): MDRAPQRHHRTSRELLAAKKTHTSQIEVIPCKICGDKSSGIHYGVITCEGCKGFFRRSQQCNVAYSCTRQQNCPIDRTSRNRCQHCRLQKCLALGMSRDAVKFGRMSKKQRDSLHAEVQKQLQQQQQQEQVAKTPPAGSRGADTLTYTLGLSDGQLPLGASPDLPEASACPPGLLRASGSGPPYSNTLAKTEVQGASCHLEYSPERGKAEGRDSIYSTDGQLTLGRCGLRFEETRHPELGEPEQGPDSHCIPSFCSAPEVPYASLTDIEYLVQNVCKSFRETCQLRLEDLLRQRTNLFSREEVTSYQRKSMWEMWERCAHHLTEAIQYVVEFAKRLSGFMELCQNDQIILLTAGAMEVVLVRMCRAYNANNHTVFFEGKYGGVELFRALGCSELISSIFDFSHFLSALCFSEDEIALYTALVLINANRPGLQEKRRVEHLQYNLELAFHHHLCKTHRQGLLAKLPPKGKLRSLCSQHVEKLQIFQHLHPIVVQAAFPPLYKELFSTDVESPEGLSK
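Stable Schneider cell line, Gal4 DNA-binding domain fused to ROR gamma, UAS-luciferase. Cmpd 1 hr RT → CuSO4 700 uM final → 20 hr RT → luciferase reagent 10 min → luminescence.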
VP16 counter: Gal4-VP16 reporter inhibition counter-screen; hit rate 3.5% among 310,000; Drosophila S2 Gal4-VP16 UAS-luciferase, luminescence, 20 h; Potency, µM (doses to about 53.6 µM), for the others: at the top dose activity, negative = inhibition, hits mostly inhibitors;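 also: Gal4-VP16 expression switched on by copper sulfate through the metallothionein promoter; nearly all actives have a fitted effect of over 50% in size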
KinaseGlo FLuc: blocks Kinase-Glo luciferase, a counter-screen artifact. Kinase-Glo luciferase, ATP luminescence, 8 min. Potency, µM (series often up to 38.3 µM), for the others: at the top dose activity change, negative = inhibition, hits mostly inhibitors. hit rate 0.28% among 200,000. AID 1379; also: nearly all actives have a fitted effect of over 60% in size
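Kinase-Glo luciferase light output from ATP and luciferin was measured with 10 uM ATP, within the enzyme's linear range. Buffer: 50 mM imidazole pH 7.2, 50 mM KCl, 7 mM MgCl2, 0.01% Tween 20, 0.05% BSA; luminescence read after 8 min at ambient temperature.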
Numbers without * were called inactive; u = inconclusive; x = not tested or not shown; [ ] = another dose, or the depositor's remark. Calls follow the shape of the dose curve; as a rule, active = well fitted curve in the direction sought with a large enough effect; inconclusive = small, poorly fitted or top-dose-only effect, or another doubt; inactive = no such curve, though single readings can be large; an effect the other way counts as inactive or inconclusive. % is scaled to controls: 0 for no effect and ±100 for the full control effect; potency is read from the fitted curve at half-maximal effect.

SMILES | RORgamma inh | VP16 counter | KinaseGlo FLuc
C=CCn1c(CCSCc2ccccc2)n[nH]c1=S | 3.98µM* | u | 2.6%
COc1ccc(NC(=O)c2ccc(S(=O)(=O)N(C)C)cc2)cc1OC | -1.9% | -0.7% | -1.8%
COc1ccc(Cl)cc1NC(=O)C/C(C)=N/NC(=O)Cc1ccccc1 | u | -9.1% | 3.2%
O=C(NCCO)c1ccc2nc(-c3ccco3)c(-c3ccco3)nc2c1 | -12.0% | -2.9% | -1.5%
Clc1ccccc1-c1nccc(NCc2ccccc2)n1 | 30.0% | 18.1% | x
CN(C)c1ccc(C(=S)N2CCCC2)cc1Br | -18.7% | 16.4% | x
Cc1nc2ccccc2c(=O)n1/N=C/c1cc(Br)ccc1O | 12.6µM* | u | x
Cc1sc2ncnc(NC3CCN(Cc4ccccc4)CC3)c2c1C | u | 15.8µM* | -0.5%
COc1ccc(-c2nnc3n2N=C(c2ccccc2OC)CS3)c(OC)c1 | -14.7% | -5.0% | x
O=C(Nc1csnn1)c1csnn1 | 4.7% | 0.1% | x
CN(C(=S)SCc1ccccc1)C1CCS(=O)(=O)C1 (stereo not drawn) | u | -0.9% | 5.1%
CC(=O)OC[C@@H]1O[C@@H](O/N=C2/C[C@@H](O)[C@@H](O)[C@@H]3[C@@H]4C(=O)N(Cc5ccccc5)C(=O)[C@H]4CC[C@H]23)[C@H](OC(C)=O)[C@H](OC(C)=O)[C@@H]1OC(C)=O | -5.3%[10 µM] | -0.1%[10 µM] | x
COc1ccc(CCn2c(C)nc3c(c(=O)c4ccccc4n3C)c2=O)cc1 | -14.8% | 1.7% | 0.1%
CCOc1ccc(C(=O)NCCc2ccc3c(c2)OCCO3)cc1 | u | -5.2% | 0.1%
COc1ccc2nc(NC(=O)c3ccoc3C)sc2c1 | u | u | 3.16µM*
FC(F)(F)c1ccccc1-n1c(-c2ccco2)n[nH]c1=S | 14.1µM* | u | x
Nc1nonc1-n1nnc(C(=O)N/N=C/c2cccnc2)c1CSc1ccccc1 | 18.8% | -2.4% | x
COc1cccc(CNC(=O)c2ccc(Cl)c(NC3=NC4CS(=O)(=O)CC4S3)c2)c1 (stereo not drawn) | -22.6% | 4.9% | x
Clc1nnc(N/N=C/c2ccccc2)c2ccccc12 | 10µM* | u | -20.2%
O=C(Cc1ccc(-c2ccccc2)cc1)Nc1ccccn1 | -17.0% | 1.7% | x
CCN1C(C)=C(C(=O)OC)C(c2ccccc2)N2C(=O)[C@](O)(C(=O)OC)CC(C#N)=C12 (stereo partly drawn) | -16.2%[10 µM] | 10.3%[10 µM] | x
CC(Oc1ccc(Cl)cc1)C(=O)Nc1ccccc1C(=O)N1CCOCC1 (stereo not drawn) | 22.1% | 0.1% | x
Cc1ccc(-c2cc(-c3ccc(F)cc3)n[nH]2)c(O)c1 | 5.62µM* | 7.08µM* | x
O=C(/C=C/c1ccc(Cl)cc1)c1cccnc1 | u | 20µM* | 1.1%
C/C(=N\Nc1cccc2cccnc12)c1ccccn1 | 0.631µM* | 3.98µM* | u
SMILES | RORgamma inh | VP16 counter | KinaseGlo FLuc
O=S(=O)(c1ccc(Oc2ccc(Br)cc2)cc1)N1CCOCC1 | u | u | 2.0%
COc1cc(/C=C/c2sc3ccccc3[n+]2CCCS(=O)(=O)[O-])ccc1O | u | u | 8.91µM*
CCC(=O)CCC(=O)c1ccc2ccccc2c1 | -41.8% | 4.0% | -0.2%
CC(=O)c1sc(N/N=C2\CC3CC2C(C)C3(C)C)nc1C (stereo not drawn) | 7.08µM* | u | 2.8%
O=C1CCC(=O)N1c1ccc(CSc2nc3ccccc3[nH]2)cc1 | u | -27.3% | -7.6%
CCc1nnc(NC(=O)CC23CC4CC(CC(Br)(C4)C2)C3)s1 | -25.6% | -4.9% | x
CC(=O)c1cccc(NC(=O)CN(C)S(=O)(=O)c2cccc3nsnc23)c1 | -9.9% | 3.2% | x
CC(C)Oc1ccc(CNC(=S)N/N=C/c2ccc([N+](=O)[O-])cc2)cc1 | 2.51µM* | 3.16µM* | -3.6%
CC(=O)c1cccc(NC(=O)C2CCCN(S(=O)(=O)c3ccc(F)cc3)C2)c1 (stereo not drawn) | 12.8% | -14.0% | 3.2%
COc1ccc2nc(NC(=O)c3cccc(OCc4c(C)noc4C)c3)sc2c1 | 11.2µM* | u | -9.0%
COc1ccc(C2(C(=O)NCCCN3CCOCC3)CCOCC2)cc1 | 3.55µM* | -5.0% | x
Cc1c(Cl)cccc1NC(CC(=O)c1ccccc1)C(=O)O (stereo not drawn) | 7.94µM* | 6.31µM* | 0.1%
CCN1CCN(CCn2c(=S)[nH]c3ccccc3c2=O)CC1 | -14.2% | -1.5% | -3.3%
COCCCNC(=S)Nc1c(C)cc(C)cc1C | 11.2µM* | u | x
COc1cc(/C=C/C(=O)NC(C)C2CC3CCC2C3)cc(OC)c1OC (stereo not drawn) | 35.3% | 7.5% | x
CC(=O)c1ccc(NC(=S)N2CCCCCC2)cc1 | -24.6% | 21.9% | 0.7%
COc1cc2ccccc2cc1C(=O)NC(=S)Nc1nnn(C)n1 | 1µM* | 1.12µM* | -2.7%
Cc1nc2ccccc2n1CCOc1ccccc1 | 1.5% | u | x
O=C(NCCOc1ccccc1)C1CCC(=O)N(CCN2CCOCC2)C1 (stereo not drawn) | 1.0% | 8.2% | x
CCCCNC(=S)NNC(=O)c1c(Cl)c(C)nn1C | 1.41µM* | -29.6% | 0.3%
CCN1CNC(=S)N(CCc2ccccc2)C1 | 8.91µM* | 12.6µM* | 1.5%
COc1cc(C=O)ccc1OCc1cccc(Br)c1 | u | u | 3.3%
Cc1ccccc1NC(=S)NC(NC(=O)COc1ccccc1)C(Cl)(Cl)Cl (stereo not drawn) | u | -15.4% | x
c1ccc(-c2ncc(CSc3nncn3-c3ccccc3)s2)cc1 | -33.3% | 16.2% | 7.2%
O=C(C1=C[C@@H](C2CC2)C[C@@H](OCCCCO)O1)N1CCN(Cc2ccccc2)CC1 | 18.8% | 1.7% | x
SMILES | RORgamma inh | VP16 counter | KinaseGlo FLuc
C/C=C\C1=CCCC1Nc1ncnc2ccc(-c3c(C)noc3C)cc12 (stereo not drawn) | 11.2µM* | u | x
CCOc1ccc(NC(=O)c2ccc(NC(=S)NC3CCCCC3)cc2)cc1 | -44.7% | u | -2.3%
O=C1C=C(N2CCOCC2)c2ccccc2C1=O | 3.98µM* | 3.16µM* | x
COc1cc(OC)c(S(=O)(=O)NC(C)C)cc1C(=O)O | -0.5% | -4.0% | x
O=C(Nc1cccc(F)c1)N1CC[C@@]2(CCCN(C(=O)c3csnn3)C2)C1 | -24.0% | 5.8% | -3.6%
CSc1nnc(C)c(=O)n1COC(=O)/C=C/c1ccc2c(c1)OCO2 | 12.1% | 2.2% | -3.0%
Cn1nc(CC(=O)Nc2ccc(N3CCN(C(=O)OC(C)(C)C)CC3)cc2)c2ccccc2c1=O | u | 2.51µM* | 2.0%
COc1ccc(-c2nn(-c3ccccc3)cc2C(=O)Nc2nccs2)cc1 | 7.08µM* | 11.2µM* | 1.8%
O=C(Nc1nncs1)C12CC3CC(CC(Cl)(C3)C1)C2 | -19.9% | 0.5% | x
O=C(O)c1cc(-c2ccc(Cl)c(Cl)c2)n(-c2ccc(F)cc2)n1 | 32.5% | 3.6% | x
COc1ccc(CN=C2NC(=O)CC(C(=O)Nc3ccc(Cl)cc3)S2)cc1 (stereo not drawn) | u | -2.0% | 0.4%
O=C(CN1CCN(c2ccc(C(F)(F)F)cn2)CC1)NCc1ccc2c(c1)OCO2 | u | -7.6% | x
O=C(Nc1nc2ccc(F)cc2s1)C1=NN(c2ccccc2)C(=O)CC1 | u | u | -2.5%
O=C(O)Cc1c[nH]c2ccc(F)cc12 | x | x | -2.8%[7.66 µM]
O=C(Nc1ccc(NC(=O)c2ccccn2)cc1)C(=O)Nc1ccc2c(c1)OCCO2 | u | -7.8% | 1.1%
CCc1ccc(NS(=O)(=O)c2ccc(OC)c(C)c2)cc1 | -44.4% | u | -1.3%
